Screening results deposited in PubChem BioAssay by National Center for Advancing Translational Sciences (NCATS).
The entries come from a sample that favours hits as a whole.
Pf Dd2 inh = inhibitors of Plasmodium falciparum Dd2 growth; Potency, µM (series often up to 28.9 µM), actives largely listed as inhibitors; P. falciparum Dd2 growth, SYBR Green, 72 h; actives 4.3% (n = 120,000); active means well fitted inhibition curve with a large enough effect; further: nearly all actives have a fitted effect of over 65% in size
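Readout: SYBR Green fluorescence, 485 nm excitation, 535 nm emission, after ~16 h lysis at 37C. Before that, Dd2-infected red cells (2.5% hematocrit) grew 72 h with compound, 29 uM top final concentration.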
Hits are given with their value; - = inactive; [ ] = dose if it differs, or a comment.

SMILES	Pf Dd2 inh
COCCN1C(=O)c2cccn2CC1CNS(=O)(=O)c1ccccc1 (stereo not drawn)	-
N#Cc1cccc(-c2cn3c(n2)N(C(=O)C2CCCO2)CCC3)c1 (stereo not drawn)	-
O=C(Nc1ccc(C(F)(F)F)cc1)c1cc(S(=O)(=O)NC2CCCCC2)ccc1F	7.1µM
COc1ccc(-n2nc(C(=O)N3CCN(c4ccc(F)cc4)CC3)c3c4ccccc4n(C)c3c2=O)cc1	-
Cc1cc(Oc2nc3ccccn3c(=O)c2/C=C(\C#N)c2nc3ccccc3s2)ccc1Cl	-
Cc1cc(C)c(NC(=O)Nc2ccc3snnc3c2)c(C)c1	-
COc1ccccc1C(=O)N1CCC2(CC1)CC(=O)Nc1ccccc1O2	-
CCc1ccc(S(=O)(=O)N2[C@@H]3CC[C@H]2CC(NC(=O)c2ccc(F)cc2)C3)cc1 (stereo partly drawn)	-
Cc1ccc(N2CCN(C(=O)c3cnn(-c4ccc(F)cc4F)c3C3CCN(C(=O)OC(C)(C)C)CC3)CC2)c(C)c1	7.9µM
CCOC(=O)c1[nH]c(C)c(CCC(=O)N2CCN(c3cc(Cl)ccc3C)CC2)c1C	0.56µM
COc1ccc(CN2CC[C@H]3COC(=O)N3c3ccccc3C2)cc1	-
Cc1ccc(C)c(N2CCN(CCCNC(=O)c3cnn(-c4cccc(Cl)c4)c3C3CCN(C(=O)OC(C)(C)C)CC3)CC2)c1	1.4µM
CCN(C(=O)C1CCN(S(=O)(=O)c2cc(Br)cc3c2N(C(C)=O)CC3)CC1)c1cccc(C)c1	5µM
Cc1ccc(-n2nc(C(=O)N3CCN(c4ccccc4F)CC3)c3c4ccccc4n(C)c3c2=O)cc1	-
O=C1CC2(CCN(CC3CCCCC3)CC2)Oc2cc(Cl)ccc21	1.4µM
CNC(=O)NC[C@H]1CCN(Cc2ccc(OC)c(C)c2)C[C@H]1N(C)C	-
COc1cc(F)ccc1-c1cnc2n[nH]c(-c3ccc4c(c3)OCO4)c2n1	-
COc1ccc(CNC(=O)CC[C@H]2CNC(=O)[C@@H]3[C@@H](CCN3Cc3cccc(Cl)c3)N2C)cc1	-
COc1ccccc1Cc1nc2ccccc2nc1SCC(=O)N1CCCCC1	-
Cc1ccc(-n2c(/C=C/c3cc(Br)cs3)nc3ccccc3c2=O)cc1C	-
COc1ccc(S(=O)(=O)N2CCN(C(=O)c3cc(-c4ccc(Br)cc4)n[nH]3)CC2)cc1OC	-
O=C(c1ccc(C(F)(F)F)cc1)N1CCC2(CC1)COc1ccccc1S(=O)(=O)N2	-
CCOc1ccccc1NC(=O)N1c2ccccc2CC1c1nc(C2CC2)no1 (stereo not drawn)	-[5.79 µM]
c1ccc2ncc(CN3CC[C@H](c4nc5ccccc5[nH]4)C3)cc2c1	11µM
Cc1ccc(-c2n[nH]c3c2C(c2cccc(O)c2)N(c2ccc(C(=O)O)cc2)C3=O)cc1 (stereo not drawn)	-
SMILES	Pf Dd2 inh
COCCOCC(=O)N1CC(Oc2ccccc2-c2nc(C3CC3)no2)C1	-
CC1=NOC2(CCN(C(=O)c3ccc(C(F)(F)F)cc3)C2)C1 (stereo not drawn)	-
CCc1cc(NCCNC(=O)c2ccccc2Cl)n2nccc2n1	-
CC(C)CN(CC(C)C)c1nnc(NC(=O)Nc2cccc(C(F)(F)F)c2)s1	11µM
CNC(=O)CCc1ccnc(N2CCCC2)c1	-
COc1ccc(Cc2noc(-c3ccc(N(C)Cc4nonc4C)nc3)n2)cc1	-
Cc1ccc(OC(C)c2nc(-c3cccnn3)no2)cc1C (stereo not drawn)	-
O=C(Cn1nc2n(c1=O)CCCC2)Nc1ccc(F)cc1	-
Cc1nnc(-c2cc(-c3ccncc3)ccn2)n1CCN1CCOCC1	-
CC(C)c1noc(-c2cn(C3CCCN(C(=O)c4ccc5c(c4)OCO5)C3)nn2)n1 (stereo not drawn)	-
CC1CCc2c(sc(NC(=O)c3ccccc3)c2C(=O)Nc2ccccc2)C1 (stereo not drawn)	13µM
CC(C)CCN1CC2(COCC(=O)N(Cc3cccc(OC(F)(F)F)c3)C2)C1	-
CN1CCN(C(=O)N[C@@H]2CCOC[C@H]2OCc2ccccc2)CC1	-
CNC(=O)[C@@H]1CN(C(=O)c2cc3ccccc3[nH]2)C[C@H]1COC	-
CC(C)c1nc2c(c(-c3ccc(O)cc3)n1)CN(C(=O)c1ccccc1F)CC2	-
COc1ccc(CN2CCC3(CC(c4cccc(C(F)(F)F)c4)=NO3)C2)cc1 (stereo not drawn)	-
COCCNC(=O)c1cc(C2CC2)nc2c1c(C1CCCN1)nn2C (stereo not drawn)	-
COc1cccc(C(=O)NCC2CCCN(C/C(C)=C/c3ccccc3)C2)c1OC (stereo not drawn)	-
CC(=O)N[C@@H]1C=C[C@@H](c2c(C)nn(-c3ccc(C)c(Cl)c3)c2C)C1	-
Cc1cccc(-c2nc3cc(C)ccc3cc2CN2CCN(CCCO)CC2)c1	-
O=C(Nc1ccc2ncnc(N3CCCC3)c2c1)c1ccc(OC(F)(F)F)cc1	-
COc1ccc(OC2CN(Cc3ccc(F)cc3)C2)cc1	-
CCCCN(Cc1ccccc1)Cc1cn[nH]c1-c1ccc(OC)cc1OC	13µM
COCC(=O)NC[C@H]1O[C@@H](CC(=O)N2CCN(c3ccccc3OC)CC2)[C@H](O)[C@@H]1O	-
O=C(NCc1ccccc1)c1ccc(CSc2nc3cccnc3n2Cc2ccccc2)cc1	-
SMILES	Pf Dd2 inh
O=C(O)c1ccc2c(c1)n(Cc1cccc(F)c1)c(=O)c1ccnn12	-
Cc1ccc(S(=O)(=O)N2CCN(Cc3cc(=O)n4nc(-c5ccccc5Cl)sc4n3)CC2)cc1	-
COCCN1CCCC2(CCN(Cc3cc(-c4ccccc4)no3)C2)C1=O (stereo not drawn)	-
O=C(c1ccccc1F)N1CCC(CCOc2ccccc2)C1 (stereo not drawn)	-
CCC(=O)N(C1CCOCC1)C1CCN(S(=O)(=O)c2cn(C)cn2)CC1	-
COc1ccc(F)c(CN2CCCC(O)(CN3CCC(C(C)C)CC3)C2=O)c1 (stereo not drawn)	-
COc1ccccc1OCCCn1c(C2CC(=O)N(c3ccccc3Cl)C2)nc2ccccc21 (stereo not drawn)	-
CCOC(=O)c1ccc(Nc2c(-c3ccc(O)c(OC)c3)nc3nc[nH]n23)cc1	-[0.594 µM]
Cc1cccc(CNC(=O)c2c(C)noc2-c2ccc(C(C)(C)C)cc2)c1	-
C[S+](=O)([O-])N1CCCC2(Cc3ccccc3CN2C(=O)C2CCCC2)C1 (stereo not drawn)	-
COc1ccccc1-c1nnc2n1C(C(=O)NCc1ccc(F)cc1)CC2 (stereo not drawn)	4µM
Cc1cccc2nc(-c3ccccn3)c(Nc3ccccc3)n12	7.1µM
COc1ccc2[nH]cc(CCNC(=O)C3(Cc4cccnc4)CCCCC(=O)N3)c2c1 (stereo not drawn)	-
CCC1=C(C(=O)OC)C(c2ccccc2)N2C(CC(=O)N(C)Cc3ccccc3)=CSC2=N1 (stereo not drawn)	-
CN1CC(=O)N(C2CCCNC2)Cc2c(NCCCN3CCCCC3)ncnc21 (stereo not drawn)	-
O=C(c1ccc(F)cc1)N1CCC(OC2CCN(Cc3ccccc3)CC2)CC1	11.2µM
COc1ccc(NC(=O)Cn2nc3n(c2=O)CCCC3)cc1OC	-
COc1cc(OC)cc(C(=O)NCC2CCCN(C/C=C/c3ccccc3OC)C2)c1 (stereo not drawn)	8.9µM
